Structures are written as SMILES. About 18,000 (9%) of roughly 200,000 compounds were called active. No stated cut-off is given here; in the data, active means inhibition above about 50%; inactive means the rest. Only a selection was taken, and actives are over-represented in it overall.

Usually inhibition stands for the relative decrease from the control value, in per cent.

The test in a line: antileishmanial activity against promastigotes – primary screen (AID 1063).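 Further: promastigotes grown with compound for 44 hours at 28 °C.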 The settings on record: Leishmania major promastigotes, resazurin fluorescence viability; at 10 µM; hits give high values. (Resazurin is reduced to fluorescent resorufin, in cell work by metabolically active cells.)
For the compound `CCCCOc1ccc(CSC(=N)N)cc1[N+](=O)[O-]`, the inhibition was 100% (active).

For the compound `CCn1c(COc2c(C)cccc2C)nnc1SCc1nc2ccccc2c(=O)[nH]1`, the inhibition is 4.15% (inactive).

Consider `O=C(Nc1ccccc1C(=O)N1CCCCCC1)c1ccccc1Cl`, for which the inhibition is 4.51% (inactive).

In the case of `CCC(CC)C(=O)Nc1ccc(S(=O)(=O)Nc2nccs2)cc1`, the inhibition was 6.97% (inactive).

On to `N#Cc1cc([N+](=O)[O-])ccc1Oc1cccc(/C=N/NC(=O)c2ccc(Cl)cc2)c1`, for which the inhibition is 15.7% (inactive).

As to `CCOC(=O)C(=Cc1ccccc1OC)C(=O)OCC`, the inhibition is 53.7% (active).

In the case of `Cc1ccc(N=Cc2c(O)cc(C)oc2=O)c(C)c1`, the inhibition was -1.99% (inactive).

Turning to `COc1ccc(CN2CCC(c3nc4ccc(Cl)cc4[nH]3)CC2)cc1`, the inhibition was 95.6% (active).

For `O=C(NCc1ccco1)c1cccn2c(=O)c3c4c(sc3nc12)CCCC4`, the inhibition was -1.47% (inactive).

For the compound `CN(C)c1nccc(NCc2ccccc2)c1C#N`, the inhibition is -3.1% (inactive).

Consider `COc1ccccc1CNC(=O)CNC(=O)c1cn(-c2ccccc2OC)c(=O)c2ccccc12`, for which the inhibition was -2.45% (inactive).

`Cn1c(=O)c2c(nc(N3CCCCCC3)n2CC(=O)c2ccc(Br)cc2)n(C)c1=O`: the inhibition is -0.4% (inactive).

Regarding `CCCCN(CC)CCCNC(=O)c1ccc(CSc2nc3ccncc3[nH]2)cc1`, the inhibition was -5.43% (inactive).

Regarding `OCCNCCCCOc1ccccc1F`, the inhibition is 19.1% (inactive).

For `COc1ccc(C(=O)Nc2ccc(-n3nncc3C(C)(C)C)cc2)cc1`, the inhibition was -0.36% (inactive).

Turning to `Cc1ccc(NC(=O)CSc2nc(CSc3ccc(C)cc3)cc(=O)[nH]2)cc1`, the inhibition is -2.59% (inactive).

Regarding `Cc1nnc(SCC(=O)N2CCc3ccccc3C2)s1`, the inhibition is -1.97% (inactive).

As to `Cc1ccc(S(=O)(=O)N(NC2=NS(=O)(=O)c3ccccc32)C(=O)c2ccccc2)cc1`, the inhibition was 53% (active).

Turning to `Cc1cc(CNC(=O)c2cccc([N+](=O)[O-])c2)c2ccccc2n1`, the inhibition was 9.74% (inactive).

Take `CCOC(=O)C1=C(C)N=C2c3ccccc3C(=O)C2C1c1ccc(Br)cc1` (centres undefined): the inhibition was 99.4% (active).

With `CCN1C(=O)/C(=C\N2CCN(c3ccccc3)CC2)SC1=S`, the inhibition was 0.18% (inactive).

With `Cc1ccc2[nH]c(=O)c(CN(CC3COCCO3)C(=O)Nc3ccccc3C)cc2c1` (centres undefined), the inhibition was 4% (inactive).

Take `Cc1ccc(OCC(O)CN2CCN(CC(O)COc3ccc(C)cc3Cl)CC2)c(Cl)c1` (centres undefined): the inhibition is -0.86% (inactive).

With `CC(=O)c1ccc(NC(=O)C(C)N(C)CC(=O)Nc2ccccc2Cl)cc1` (centres undefined), the inhibition was 12.8% (inactive).

As to `CCCN(CCC)CCNC(=O)c1cc2c(C)nc3ccccc3c2o1`, the inhibition was 56.9% (active).

Take `Cc1cc(C)n(-c2ccc(C(=O)O)cc2[N+](=O)[O-])n1`: the inhibition is -1.85% (inactive).

`O=C(/C=C/c1ccc(Cl)cc1Cl)c1cccnc1`: the inhibition is 100% (active).

In the case of `CC(OC(=O)CCc1nc(=O)c2ccccc2n1C)C(=O)NCc1ccc2c(c1)OCO2` (centres undefined), the inhibition is -3.8% (inactive).

With `O=C(Nn1cnnc1)c1ccc([N+](=O)[O-])cc1`, the inhibition was -11.1% (inactive).

Turning to `Cc1ccc(C)c(NC(CC(=O)c2ccccc2)C(=O)OCC(=O)c2cccs2)c1` (centres undefined), the inhibition is 17.1% (inactive).

Take `COc1ccc(C(=O)CSc2nnc(NC(=O)C3CC(=O)N(c4cccc(OC)c4)C3)s2)cc1` (centres undefined): the inhibition is 56.9% (active).

As for `CCOC(=O)C1(Cc2cccc(OC)c2)CCN(C(C)COC)CC1` (centres undefined), the inhibition is 2.55% (inactive).

As to `COc1ccc(OC)c(C(=O)c2coc3ccc(OC)cc23)c1`, the inhibition was 6.9% (inactive).

As for `COc1c(C)cc(C(=O)C2CCCN(S(=O)(=O)c3c(C)noc3C)C2)cc1C` (centres undefined), the inhibition was 6.97% (inactive).

On to `Cc1ccc(NC(=O)CSc2nnc(CNC(=O)c3ccccc3F)o2)cc1`, for which the inhibition was -3.87% (inactive).

For the compound `Cc1cc(N2CCN(Cc3ccc4c(c3)OCO4)CC2)n2ncnc2n1`, the inhibition is 12.7% (inactive).

For the compound `CCn1c(N)c(Br)c(=O)[nH]c1=O`, the inhibition is -8.78% (inactive).

Consider `CCN(CC)c1ccc(C2C3CCCCC3(O)CCN2CC(=O)Nc2ccccc2)cc1` (centres undefined), for which the inhibition is 78.2% (active).

Consider `N#Cc1ccc(C(c2nnnn2CCc2ccccc2)N2CCCCCC2)cc1` (centres undefined), for which the inhibition was 16.3% (inactive).

As to `CCOc1ccc(NC(=O)CCC(=O)n2nc(C)cc2C)cc1`, the inhibition was -2.57% (inactive).

`Cc1ccc(C(=O)N2CCCCCC2)cc1Br`: the inhibition was 1.69% (inactive).

As to `COc1cc(C)c(C(C)C)cc1S(=O)(=O)n1ccnc1`, the inhibition was 97.8% (active).

As to `Cc1ccc(CN(Cc2cccnc2)C(=S)Nc2cc(Cl)ccc2C)cc1`, the inhibition was 93.8% (active).

Take `N#CC1(C#N)C(C(=O)C23CC4CC(CC(C4)C2)C3)C12CCOCC2` (centres undefined): the inhibition was 4.33% (inactive).

On to `CSc1ccccc1NC(=O)Cc1ccc(Br)cc1`, for which the inhibition is 53.5% (active).

As to `O=C(CCn1ccc([N+](=O)[O-])n1)Nc1nccs1`, the inhibition was 11.6% (inactive).

Take `COC(=O)c1ccc(NC(=S)NN2CCOCC2)cc1`: the inhibition was -9.83% (inactive).

In the case of `CCC(C)(C)NC(=O)CN(C(=O)CCC(=O)Nc1cc(C)ccn1)c1ccc2c(c1)OCCO2`, the inhibition was -0.92% (inactive).

Regarding `CC(C)(C)NC(=O)Cn1cnc2cc([N+](=O)[O-])ccc2c1=O`, the inhibition is 3.94% (inactive).

Regarding `COc1ccc(CC(=O)NCc2nnc(SCC(=O)Nc3ncc(C)s3)n2C)cc1`, the inhibition was -4.95% (inactive).

As to `O=C(Cc1ccccc1)N1CCN(S(=O)(=O)c2ccc([N+](=O)[O-])cc2)CC1`, the inhibition was 5.24% (inactive).

For `COc1ccc(/C=N/NC(=O)CNC(=O)c2ccc(S(=O)(=O)N3CCCC3)cc2)c(OC)c1`, the inhibition was 28.7% (inactive).

Take `Cc1[nH]n(-c2ccc([N+](=O)[O-])cc2)c(=O)c1C=NCCN1CCN(C(=O)c2ccccc2F)CC1`: the inhibition is -1.62% (inactive).

Regarding `CC1(C)CCCC2=C1CC1C(=O)N(c3ccccc3)C(=O)C1C2` (centres undefined), the inhibition is 4.86% (inactive).

As to `CCN1CCN(C(=O)CCN2C(=O)c3ccccc3C2=O)CC1`, the inhibition was 4.9% (inactive).

Regarding `CCN(CC)S(=O)(=O)c1cc([N+](=O)[O-])ccc1N=Nc1c(O)n(C)c2ccccc12`, the inhibition was 65.5% (active).

For `C1CC1Cc1noc(CN2CCN(CC3CC3)CC2)n1`, the inhibition is 15.8% (inactive).

On to `COc1ccc(Cc2nnc(SCC(=O)c3cccc([N+](=O)[O-])c3)n2C)cc1`, for which the inhibition is 7.37% (inactive).

Consider `Cc1cccc(-c2nc3ccccc3c(=O)n2NC(=O)Cc2ccc(Cl)cc2)c1`, for which the inhibition was 53% (active).

As for `COCC1CCCN(Cc2nc(-c3ccc4c(c3)OCO4)no2)C1` (centres undefined), the inhibition was 0.34% (inactive).

On to `COc1ccc(CNC2CCCCC2)cc1`, for which the inhibition was 72.3% (active).

Consider `CC1CCC(C(C)C)C(=O)/C1=C\c1ccc(NC(=O)CCC(=O)O)cc1` (centres undefined), for which the inhibition was 4.09% (inactive).

On to `CCCC(c1nnnn1C(C)(C)C)N1CCN(Cc2ccccc2)CC1` (centres undefined), for which the inhibition was -6.34% (inactive).

On to `C=CCn1c(CSc2nc3ccccc3s2)nnc1SCC(=O)NCc1ccco1`, for which the inhibition is -0.85% (inactive).

Turning to `CCOc1cc(CNn2c(C)nnc2SCC(=O)NC(C)(C)C)ccc1OCC(=O)NC(C)(C)C`, the inhibition was 0.56% (inactive).

Turning to `CCc1cccc(NC(=O)CCNS(=O)(=O)c2cccc3nonc23)c1`, the inhibition was -7.76% (inactive).

With `CCCCNS(=O)(=O)c1ccc(S(=O)(=O)n2cnc3ccccc32)cc1`, the inhibition is -3.46% (inactive).

Turning to `CSc1ccc(CNCCN2CCOCC2)cc1`, the inhibition is 67.6% (active).

For the compound `O=C(c1ccc(N2CCOCC2)c([N+](=O)[O-])c1)N1CCN(S(=O)(=O)c2cccs2)CC1`, the inhibition is 26.9% (inactive).

`C/C(N)=C(/C#N)C(=O)COC(=O)C1CCN(C(=O)c2ccc(Cl)cc2)CC1`: the inhibition is -2.84% (inactive).

Take `Cc1ccc(Nc2cc(C)nc3c(C)ccc([N+](=O)[O-])c23)cc1`: the inhibition is 87.2% (active).

Regarding `COc1ccc(OCC(=O)N2CCOCC2)cc1`, the inhibition was 0.46% (inactive).

As to `COc1cc(/C=N\NC(=O)CNC(=O)c2cccc([N+](=O)[O-])c2)ccc1O`, the inhibition was 8.51% (inactive).

`O=C(NC1CCCCC1)C1CCCN(S(=O)(=O)c2cccs2)C1` (centres undefined): the inhibition is -2.02% (inactive).

On to `Cc1[nH]nc(SCC(=O)NCC(C)C)c1[N+](=O)[O-]`, for which the inhibition is -6.19% (inactive).

As for `COc1cccc(NC(=O)NCc2ccc(F)cc2)c1`, the inhibition is 2.02% (inactive).

Regarding `CC(C)C(=O)OCC(=O)Nc1ccc2c(c1)CCC2`, the inhibition is -3.35% (inactive).

Consider `CC(C)NC(=S)Nc1cccc2cnccc12`, for which the inhibition was -1.24% (inactive).

`COc1ccc(C(=O)NNc2cc(C)nc(NNC(=O)c3ccc(OC)cc3)n2)cc1`: the inhibition is -8.08% (inactive).

Consider `COn1c(-c2ccc(Cl)cc2Cl)nc2ncccc21`, for which the inhibition was -6.75% (inactive).

For `CCNC(=O)COC(=O)/C=C/c1c(C)nn(Cc2cccc(OC)c2)c1Cl`, the inhibition was -3.81% (inactive).

As to `N#C/C(=C\c1ccc(-c2cccc([N+](=O)[O-])c2)o1)C(=O)NCCN1CCOCC1`, the inhibition is 17.4% (inactive).

Take `O=C(Nc1cccc2ccccc12)N1CCN(Cc2ccc3c(c2)OCO3)CC1`: the inhibition is 24.5% (inactive).

In the case of `CCCCn1c(CCCNC(=O)CC)nc2ccccc21`, the inhibition was 12.4% (inactive).

As to `CC(=C1C(=O)c2ccccc2C1=O)N1CCN(c2ccccn2)CC1`, the inhibition is -2.16% (inactive).

As to `COc1ccc(N2CCN(C(=O)CCSCc3ccccc3F)CC2)cc1`, the inhibition is 3.84% (inactive).

Regarding `O=[N+]([O-])c1ccc2c(c1)C(N1CCOCC1)/C(=C/C1(O)CCCCC1)O2` (centres undefined), the inhibition was -7.12% (inactive).

On to `COc1ccc(C2=NN(C(=O)c3cccnc3)C(c3ccccc3)C2)cc1` (centres undefined), for which the inhibition was 5.17% (inactive).

In the case of `C/C(=N\NC(=O)C(N)=O)c1ccc2c(c1)OCCO2`, the inhibition was -3.07% (inactive).

On to `Cc1cccc(NC(=S)Nc2ccc(Cl)c(Cl)c2)c1`, for which the inhibition was 33.5% (inactive).

For the compound `COc1ccc(NC(=S)NC2CCS(=O)(=O)C2)cc1` (centres undefined), the inhibition was 6.02% (inactive).

On to `CCCCCOc1ccc(CSC2=NCCN2)cc1[N+](=O)[O-]`, for which the inhibition is 88.3% (active).

Take `O=C(Nc1cc(-c2nn(CC(=O)N3CCCCC3)c(=O)c3ccccc23)ccc1N1CCOCC1)c1ccc(Cl)cc1`: the inhibition was 0.47% (inactive).

On to `Cc1ccc(SCCC(=O)OCC(=O)Nc2ncc(Cl)cc2Cl)cc1`, for which the inhibition was -4.94% (inactive).

Source of the values: PubChem BioAssay AID1063 (University of Pittsburgh Molecular Library Screening Center, 2008).
